# The whole screen tested about 190,000 compounds, of which about 1,900 (1%) were called active.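 The calls were made as follows: active = percentage of spot-positive cells more than 3 SD above its plate mean, without a fluorescence outlier flag or 80% toxicity; inconclusive = no clear call, values can overlap the other calls; inactive = the rest.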 The full list was thinned out, with actives kept by preference.
# Test: autophagy modulators in MEF cells, primary screen, imaging, high-content, MEF GFP-LC3 (AID 463193);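 as to % cells with GFP-LC3 spots: spot-positive cell cutoff set from DMSO-treated cells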;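 as to toxicity: cell loss after 18 h compound exposure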
# Details: MEF GFP-LC3 puncta imaging, at 10 µM; % cells with GFP-LC3 spots: stronger effect = higher value; toxicity: measured here: cell loss, nuclei count
SMILES,% cells with GFP-LC3 spots,toxicity [%]
CCc1nc(Nc2ccc3nccnc3c2)c2oc3ccccc3c2n1,19% (active),-4.67
Cc1ccc(N2CCN(S(=O)(=O)N(C)C)CC2)cc1Cl,10.8% (inactive),7.23
Cc1c(/C=N/N2C(=O)C3C4C=CC(C4)C3C2=O)c2ccccc2n1C (centres undefined),7.41% (inactive),-40.2
COCCN(CCOC)C(=S)Nc1ccccc1Cl,8.84% (inactive),-8.3
CCOc1ccccc1C(=O)NCc1ccco1,3.98% (inactive),-2.98
CCCOc1ccc(NC(=O)C2CCCNC2=O)cc1 (centres undefined),12.2% (inactive),-1.43
COC(=O)c1sc(N)c(C(=O)OC)c1COC(=O)CNS(=O)(=O)c1ccc(C)cc1,2.17% (inactive),-4.43
CCn1c(=N)c(C(=O)NCCCOC)cc2c(=O)n3cccc(C)c3nc21,6.38% (inactive),16.3
CCOC(=O)N1CCN(S(=O)(=O)c2ccc(C(=O)Nc3ccc(F)cc3F)cc2)CC1,13.1% (active),35.6
Cn1c(N)c(C(=O)COC(=O)c2cnc(Cl)c(Cl)c2)c(=O)n(C)c1=O,0.712% (inactive),15.7
CC(=O)c1sc(NC(=O)CCCOc2ccccc2C)nc1C,7.71% (inactive),7.95
COc1ccc(Oc2coc3cc(OC(=O)c4cncc(Br)c4)ccc3c2=O)cc1,25.7% (active),-11.8
CC(Nc1nc(N2CCOCC2)nc2ccccc12)c1ccccc1 (centres undefined),0.846% (inactive),11.2
O=C(Nc1ccccc1C(=O)N1CCOCC1)c1ccc(Cl)cc1,1.74% (inactive),11.5
COc1ccc2[nH]c(C)c(CCN(Cc3cccs3)C(=S)Nc3ccccc3OC)c2c1,12.3% (inactive),16.6
COC(=O)c1nc2n(n1)C(c1ccc([N+](=O)[O-])cc1)C(C(=O)Nc1ccc(Cl)cc1)=C(C)N2 (centres undefined),5.34% (inactive),-5.39
N#C/C(=C/c1ccc(N2CCCCC2)o1)C(=O)NCCc1c[nH]c2ccccc12,95% (active),-16.4
CCN(CC(=O)NCCc1ccccc1)S(=O)(=O)c1ccccc1,12% (inactive),29.2
CCO[C@@H]1OC(C(N)=O)=C[C@H](c2ccc(Br)cc2)[C@H]1CCCO,18.2% (inactive),10.9
Cc1nc([N+](=O)[O-])c(NCCCO)n1Cc1ccccc1,43.4% (inactive),4.77
Nc1[nH]c(=S)nc2nc(-c3ccccc3)c(-c3ccccc3)nc12,14.2% (inactive),22.7

SMILES,% cells with GFP-LC3 spots,toxicity [%]
S=C(NCc1cccnc1)Nc1ccc(Cl)cc1Cl,1.61% (inactive),10
CCCCN(CC)C(=O)c1ccccc1Oc1ccccc1,7.48% (inactive),-0.889
CCCc1nc(NCc2ccc3c(c2)OCO3)c2nnn(Cc3ccccc3Cl)c2n1,15.7% (active),5
Cc1ccc(Nc2ccccc2N)cc1,78% (active),27.6
Cc1cccc(N=C2NC(=O)/C(=C/c3cn(C)c4ccccc34)S2)c1,2.55% (inactive),4.32
Cc1ccc(N=Cc2c(O)n(-c3nccs3)c(=O)c3ccccc23)c(C)c1,60% (active),-7.63
CCOC(=O)CC(=O)CSc1nc(-c2ccccc2)cc(-c2ccc(Cl)cc2)c1C#N,3.63% (inactive),-4.4
O=C(CN(c1ccccc1)S(=O)(=O)c1ccc(Cl)cc1)Nc1ccccc1C(=O)N1CCCC1,9.32% (inactive),0.638
CSc1nc2ccccc2c(=O)n1Cc1ccc(F)cc1,35.2% (active),0.835
CCN(CC)C(=O)CSc1nnc(C2CCCCC2)o1,4.79% (inactive),-0.426
Cc1ccc(S(=O)(=O)N2CCCC2C(=O)OCc2nc3sc(C)c(C)c3c(=O)[nH]2)cc1 (centres undefined),7.41% (inactive),2.2
CCCC(=O)NC(C)C(c1cccs1)N1CCN(c2ccccc2)CC1 (centres undefined),5.17% (active),28.7
CC1Cc2ccccc2N1C1=CC(=O)CC(C)(C)C1 (centres undefined),2.88% (inactive),3.93
COc1ccc(C(CC(=O)Nc2ccc(C)cc2)NC(=O)C(F)(F)F)cc1 (centres undefined),6.89% (inactive),-5.77
COc1ccc([C@H]2[C@H](C(C)=O)N3N=Cc4ccccc4C3C23C(=O)OC(C)(C)OC3=O)cc1 (some centres undefined),3.81% (inactive),-2.15
N#Cc1ccsc1NC(=O)CN1CCN(S(=O)(=O)c2cc(Cl)ccc2Cl)CC1,7.41% (inactive),41.3
CCC(=O)Nc1cc(C(F)(F)F)ccc1N1CCCC1,0.264% (inactive),-3.5
CCOc1ccc2c(c1)cc(CN(C(=O)CC)C1CCCCC1)c1nnnn12,5.66% (inactive),13.7
CC(=O)c1ccc(N=C2SCCCN2C(=O)C2CCCCC2)cc1,1.47% (inactive),-1.61
Nc1nonc1-c1nc2ccccc2n1CCC(=O)O,6.83% (inactive),0.889
COc1ccc(S(=O)(=O)Nc2c(C)n(C)n(-c3ccccc3)c2=O)cc1,4.67% (inactive),4.21

SMILES,% cells with GFP-LC3 spots,toxicity [%]
c1ccc(C2c3[nH]c4ccccc4c3CCN2Cc2cccn2-c2cccnc2)nc1 (centres undefined),1.12% (inactive),-2.12
Cc1cc(C)c2[nH]c(=O)c(C(c3nnnn3Cc3ccc4c(c3)OCO4)N3CCCC3)cc2c1 (centres undefined),21.2% (inactive),8.95
CC1CCc2sc(C(=O)N/N=C/C3CCCCC3)cc2C1 (centres undefined),20.3% (active),-2.28
Cc1ccc(N=Cc2c(O)cc(C)oc2=O)c(C)c1,9.61% (inactive),4.32
O=C(CCn1c(=O)[nH]c2ccccc2c1=O)NCCCN1CCN(c2cccc(Cl)c2)CC1,7.4% (inactive),9.47
CN(c1ccccc1)S(=O)(=O)c1ccc(Cl)c(C(=O)OCC(=O)N2CCOCC2)c1,0.158% (inactive),2.3
COc1ccc(-n2ncc3c(N4CCc5ccccc54)ncnc32)cc1,10.6% (active),12.2
Cc1ccc(CC(=O)Nc2ccc(OC(F)F)c(Cl)c2)cc1C,6.36% (inactive),-11.9
Cc1ccc(Nc2nnc(SCc3ccccc3)s2)cc1,12.4% (inactive),-2.65
O=C(CSc1nc(-c2ccco2)cc(C(F)(F)F)n1)NCc1cccs1,11.9% (active),19.8
CCOc1ccccc1/C=c1\sc2nc(-c3ccco3)nn2c1=O,23.9% (active),-24.1
CCCOc1ccc(NC(=O)C2OC3OC(C)(C)OC3C3OC(C)(C)OC23)cc1 (centres undefined),19.1% (active),-25.3
COc1ccc(CN(C)Cc2nc3cc(OC)c(OC)cc3c(=O)[nH]2)c(OC)c1,25% (inactive),-8.88
CC[C@H]1OC(=O)[C@H](C)[C@@H](O[C@H]2C[C@@](C)(OC)[C@@H](O)[C@H](C)O2)[C@H](C)[C@@H](O[C@@H]2O[C@H](C)C[C@H](N(C)C)[C@H]2O)[C@](C)(O)C[C@@H](C)[C@@H]2N[C@@H](COCCOC)O[C@H]([C@H]2C)[C@]1(C)O,10.6% (inactive),20.5
CCCc1[nH]nc2c1C(C1CC=CCC1)C(C#N)=C(N)O2 (centres undefined),8.01% (inactive),13
Cc1cccc2cc3c(N)c(C(=O)N4CCCc5ccccc54)sc3nc12,34.9% (active),33.8
OC(CNCC1CCCO1)Cn1c2ccc(Br)cc2c2cc(Br)ccc21 (centres undefined),7.36% (active),47
COc1ccc(C(=O)NNc2cc(C)nc(NNC(=O)c3ccc(OC)cc3)n2)cc1,0% (inactive),-3.42
COc1ccc(CN2CN(C3CCCC3)CSC2=S)cc1,6.4% (inactive),-8.41
CCCCN1C(=O)/C(=C2/C=CC=CN2C)SC1=S,2.78% (inactive),-16.3
COC(=O)COc1ccc(C2NC(=O)NC(C)=C2C(=O)NCc2ccccc2)cc1OC (centres undefined),0.797% (inactive),20.4

SMILES,% cells with GFP-LC3 spots,toxicity [%]
Cc1cccc(C(=O)N2CCc3c([nH]c4ccccc34)C2CC(C)C)n1 (centres undefined),11% (inactive),-2.26
COc1ccc(NC(=O)N2CCC(Cc3ccccc3)CC2)cc1,5.76% (inactive),-6.26
O=C(CSc1nc2[nH]ncc2c(=O)n1-c1ccccc1)N1CCCc2ccccc21,6.24% (inactive),17.2
Cc1ccccc1CN1C[C@@H]2C[C@@H](c3cn(C)nc3-c3ccccc3)N3CCC[C@@]23C1=O,0.136% (inactive),-5.59
COc1ccc(-c2cc(C(F)(F)F)nc(SCCC(=O)NCc3ccco3)n2)cc1,14.8% (inactive),0.225
CCOC(=O)c1[nH]c2c(c1C)C(=O)CC(c1ccc(N(C)C)cc1)C2 (centres undefined),2.24% (inactive),-7.4
Fc1ccc2nc(-c3ccccc3)nc(SCc3nnc(-c4ccccc4)o3)c2c1,4.88% (inactive),16.1
CC(=O)n1c(C=Nc2ccccc2)c(O)c2ccccc21,6.01% (inactive),-16
O=c1c2ccccc2nnn1CSc1nnnn1-c1ccccc1,7.02% (inactive),5.05
O=C(NC1CCCCC1)C1CCCN(S(=O)(=O)c2ccc(Br)s2)C1 (centres undefined),0.705% (inactive),2.95
CCOc1ccccc1N1CCN(C(=O)COc2ccc3c(C)cc(=O)oc3c2)CC1,3.98% (inactive),7.33
Cc1ccc(OCc2n[nH]c(=S)n2-c2ccccc2)cc1,4.42% (inactive),-18.6
O=C(NNC1CC(=O)N(c2cccc(Cl)c2)C1=O)c1cccnc1 (centres undefined),14.6% (inactive),-11.8
CCOC(=O)c1c(NC(=O)Cn2nc(C(F)(F)F)cc2C)sc2c1CCC2,7.63% (inactive),0.444
O=C(OCC1O[C@@H](OC(=O)c2cc(O)c(O)c(O)c2)[C@@H](OC(=O)c2cc(O)c(O)c(O)c2)[C@@H](OC(=O)c2cc(O)c(O)c(O)c2)[C@@H]1OC(=O)c1cc(O)c(O)c(O)c1)c1cc(O)c(O)c(O)c1 (some centres undefined),0.427% (inactive),-40.5
CN(c1ccc2nc3ccccc3c(=O)n2n1)C1CCCCC1,14.8% (inactive),11.6
O=C(c1ccc(F)cc1)n1cc(C(=S)N2CCOCC2)c2ccccc21,8.35% (inactive),-13.5
CCc1nnc(NC(=O)/C=C/c2ccc(C)o2)s1,3.65% (inactive),1.45
Cc1ccc(SC(C)C(=O)NCc2ccc(F)cc2)cc1 (centres undefined),0.143% (inactive),-15

# — PubChem BioAssay AID463193 (University of Pittsburgh Molecular Library Screening Center, 2010)
